Inconclusive results are not listed. Where a call stands in place of a potency, no number is given. Calls of active or inactive are those of the source. Calls follow the shape of the dose curve; as a rule, active = well fitted cell-killing curve with a large enough effect in the repeat runs; inconclusive = weak or mixed curves, or effect the other way; inactive = flat fitted curve, though single readings scatter.
Assay: qHTS RealTime-Glo MT Cell Viability Assay in HEK293 cells - 0 hour (AID 1224880); also: top concentration of the series differs between compounds; nearly all actives have a fitted effect of over 45% in size
Conditions: RealTime-Glo luminescence; series mostly up to 76.8 µM
Excerpt: U.S. Tox21 Program National Center for Advancing Translational Sciences [NCATS] NIH Chemical Genomics Center [NCGC] U.S. Environmental Protection Agency [EPA] National Institutes of Environmental Health Sciences [NIEHS] National Toxicology Program [NTP] U.S. Food and Drug Administration [FDA] Tox21 Assay Overview: Measure of cell viability is critical in the cell-base assay. Analysis of cell viability is necessary for the characterization of cell responses to cytotoxic drugs and environmental stress. A RealTime-Glo MT Cell Viability Assay to monitor cell viability in real time of continues cell culture during 40 hours of compound treatment was used to screen Tox21 10K library compounds in Hek293 cells. The RealTime-Glo MT Cell Viability Assay is a nonlytic, homogeneous, bioluminescent method to measure cell viability in real time using a simple, plate-based method. The assay involves adding NanoLuc luciferase and a cell-permeant prosubstrate to cells in culture. Viable cells reduce the proprietary prosubstrate to generate a substrate for NanoLuc luciferase. This substrate diffuses from cells into the surrounding culture medium, where it is rapidly used by the NanoLuc Enzyme to produce a luminescent signal. The signal correlates with the number of viable cells, making the assay well suited for cytotoxicity studies.
Tox21 Assay Protocol Summary: The mixture of Hek293 cell suspension and reagents were dispensed at 600cells/6 ul/well in 1536-well tissue culture treated black solid bottom plates using a Multidrop dispenser. After the assay plates were incubated at a 37 C/5% CO2 incubator for 5 hours, 23 nL of compounds dissolved in DMSO, positive and negative controls was transferred to the assay plate by a pintool work station. The plates were incubated at 37 C for 40 hours. The luminescence intensity were measured at 0h, 8h, 16h, 24h, 32h and 40h time points using ViewLux plate reader during compound treatment.

Q: Which Potency does the source give for COc1cc(-c2ccc(=O)[nH]n2)ccc1OC(F)F here?
A: inactive

Q: Which Potency does the source give for NC(CCC(=O)O)C(=O)O (stereo not given) here?
A: inactive

Q: Which Potency does the source give for CC(=O)C1CCCCC1=O (stereo not given) here?
A: inactive

Q: Which Potency does the source give for CC(CC=O)CC(C)(C)C (stereo not given) here?
A: inactive

Q: With CCOC(=O)C(=O)CCCCCCl as the compound, how does the Potency read?
A: inactive

Q: With Cc1ccc(C(=O)Nc2ccc(S(=O)(=O)O)c3cc(S(=O)(=O)O)cc(S(=O)(=O)O)c23)cc1NC(=O)c1cccc(NC(=O)Nc2cccc(C(=O)Nc3cc(C(=O)Nc4ccc(S(=O)(=O)O)c5cc(S(=O)(=O)O)cc(S(=O)(=O)O)c45)ccc3C)c2)c1 as the compound, how does the Potency read?
A: inactive

Q: Which Potency does the source give for CC(=O)OCC(=O)[C@@]1(O)[C@H](C)C[C@H]2[C@@H]3CCC4=CC(=O)C=C[C@]4(C)[C@@]3(F)[C@@H](O)C[C@@]21C here?
A: inactive

Q: For CC(C)CCCO, which Potency is on record?
A: inactive

Q: Which Potency does the source give for CCCCCCCCCCCCSC here?
A: inactive

Q: Which Potency does the source give for NCCCC(N)(C(=O)O)C(F)F (stereo not given) here?
A: inactive

Q: For CCCCCC(C)N (stereo not given), which Potency is on record?
A: inactive

Q: Which Potency does the source give for CC(C)C1CCC(O)CC1 (stereo not given) here?
A: inactive

Q: Which Potency does the source give for CC1=NN(c2cccc(S(=O)(=O)O)c2)C(=O)C1 here?
A: inactive

Q: Which Potency does the source give for C1CCC2=NCCCN2CC1 here?
A: inactive

Q: With CC(C)(C)C(=O)Oc1ccc(S(=O)(=O)Nc2ccccc2C(=O)NCC(=O)O)cc1 as the compound, how does the Potency read?
A: inactive

Q: Which Potency does the source give for CCOC(=O)C1=NOC(c2ccccc2)(c2ccccc2)C1 here?
A: inactive

Q: For CC(C(=O)O)c1cccc(Oc2ccccc2)c1 (stereo not given), which Potency is on record?
A: inactive

Q: Which Potency does the source give for CC12CCC(C(=O)C1=O)C2(C)C (stereo not given) here?
A: inactive

Q: For C=COC(=O)C(C)(CC)CCC(C)C (stereo not given), which Potency is on record?
A: inactive

Q: With CC[N+](CC)(CC(=O)Nc1c(C)cccc1C)Cc1ccccc1 (tested in a mixture with another compound) as the compound, how does the Potency read?
A: inactive

Q: Which Potency does the source give for NO here?
A: inactive

Q: Which Potency does the source give for O=CN(CCO)CCO here?
A: inactive

Q: For CCC1C(=O)OCC1Cc1cncn1C (stereo not given), which Potency is on record?
A: inactive

Q: Which Potency does the source give for CCC(C(=O)NC(=O)NC(C)=O)c1ccccc1 (stereo not given) here?
A: inactive

Q: Which Potency does the source give for CC(C)(C)C(=O)c1ccccc1 here?
A: inactive

Q: For CCCCS(=O)(=O)N[C@@H](Cc1ccc(OCCCCC2CCNCC2)cc1)C(=O)O, which Potency is on record?
A: inactive

Q: For NS(=O)(=O)Cc1noc2ccccc12, which Potency is on record?
A: inactive

Q: With C[N+](C)(CCOc1ccccc1)Cc1cccs1 as the compound, how does the Potency read?
A: inactive

Q: With CCO[Si](OCC)(OCC)c1ccccc1 as the compound, how does the Potency read?
A: inactive

Q: With NC(=O)N1c2ccccc2CC(=O)c2ccccc21 as the compound, how does the Potency read?
A: inactive

Q: For CC(=O)NC(=O)c1ccccc1O, which Potency is on record?
A: inactive

Q: For CN(C)CCCCCCN(C)C, which Potency is on record?
A: inactive

Q: With Cc1nc2ccc(CN(C)c3ccc(C(=O)N[C@@H](CCC(=O)O)C(=O)O)s3)cc2c(=O)[nH]1 as the compound, how does the Potency read?
A: inactive

Q: For CC(C)CC(C)(N)C#N (stereo not given), which Potency is on record?
A: inactive

Q: Which Potency does the source give for COc1ccc2cc1Oc1cc3c(cc1OC)CC[N+](C)(C)[C@H]3Cc1ccc(cc1)Oc1c(OC)c(OC)cc3c1[C@@H](C2)[N+](C)(C)CC3 here?
A: inactive

Q: Which Potency does the source give for CO[Si](C)(OC)c1ccccc1 here?
A: inactive

Q: Which Potency does the source give for CC(C)c1ccc2ncccc2c1 here?
A: inactive

Q: For Cc1ccc(-c2ncc(Cl)cc2-c2ccc(S(C)(=O)=O)cc2)cn1, which Potency is on record?
A: inactive

Q: For FB(F)F, which Potency is on record?
A: inactive

Q: Which Potency does the source give for CCOc1ccccc1OCC here?
A: inactive

— PubChem BioAssay (Tox21)
